From PubChem BioAssay AID1259313 (Sanford-Burnham Center for Chemical Genomics, 2017)
Among all 340,000 compounds or so, about 8,500 (2.5%) were called active.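 The calls were made as follows: active = melting temperature shift of at least 10% of the positive control shift, at one fixed dose; inactive = the rest.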 For the sample, actives were picked, then their nearest neighbours and some compounds at random.

Each compound was assayed on Glutamate receptor ionotropic, NMDA 3A (GRIN3A) ligand-binding domain (assay: NR3A LBD thermal stabilization by compounds – biophysical, differential scanning fluorimetry, uHTS, primary screen (AID 1259313)). Conditions: at 25 µM, active compounds read high, 0% = protein alone, 100% = glycine-bound protein.

Tm shift relative to glycine control, active:
O=C1OCCN1C(=O)[C@H]1[C@H](c2ccc(Cl)cc2)C(c2cccc(Cl)c2)=NN1c1ccc(Br)cc1 18.1%, O=C(CN1C(=O)C2C3C=CC(C3)C2C1=O)Nc1nc(-c2ccccn2)cs1 (stereo unspecified) 17.6%, CNc1nc(Nc2ccc(C)c(Cl)c2)nc(N)c1[N+](=O)[O-] 25.8%, COc1ccc2oc(-c3cccc(NC(=O)CSc4ccc(Cl)cc4)c3)nc2c1 13.7%, COc1ccc(/C=N/N=C/c2c[nH]c(=O)c(C#N)c2Nc2ccccc2)cc1 35.8%

Tm shift relative to glycine control, inactive:
O=C(COc1cccc(-n2cnnn2)c1)NCCC1=CCCCC1 -4.1%, CC1=CC=CC2=N/C(=N\S(=O)(=O)c3ccc(F)cc3F)c3ccccc3CN12 -0.65%, Cc1nc(/N=C(\N)NC(=O)NC2CCCCC2)nc2ccccc12 -0.41%, O=C(Cc1coc2ccc3ccccc3c12)NCc1cccs1 -3.17%, CC(C)(C)c1ccc(/C=C/C(=O)NCCCn2ccnc2)cc1 -0.74%, NS(=O)(=O)c1ccc(CCNC(=O)CN2C(=O)c3ccccc3S2(=O)=O)cc1 3.53%, CC(C(=O)Nc1ccccc1-c1ccccc1)N1CCOCC1 (stereo unspecified) -18.3%, CCN1CC(CN(C)Cc2nc(-c3ccc(Cl)cc3)no2)CC1=O (stereo unspecified) -0.89%, O=C(CCn1nnc2ccccc2c1=O)N[C@@H](Cc1c[nH]c2ccccc12)C(=O)O -1.09%, COC(=O)c1ccc(NCc2cc(O)ccc2O)cc1 5.08%, CC(=O)Nc1ccc(NC(=O)COc2ccc(S(=O)(=O)NC(C)c3ccccc3)cc2)cc1 (stereo unspecified) 0.44%, CCC(C(=O)OCC(=O)Nc1c(Cl)cc(Cl)cc1Cl)c1ccccc1 (stereo unspecified) -8.02%, O=C(Nc1ccc(Cl)cn1)c1ccc2c(c1)OCCO2 -0.17%, CCOC(=O)N1CCN(C(=O)CSc2nnc(-c3c[nH]c4ccccc34)n2CCOC)CC1 0.55%, C=CCc1cccc2cc(C(=O)NC3CCCC3)c(=O)oc12 -0.75%, COc1cc(CO)ccc1OCC(=O)Nc1cccc2ccccc12 1.02%, C/C(=N\NS(=O)(=O)c1ccccc1)c1c(O)cc(C)oc1=O 5.22%, C/C(=N\NS(=O)(=O)c1ccc(Cl)cc1)c1ccc(NC(=O)c2ccco2)cc1 -5.45%, COc1ccc(Nc2ncnc3sc(C)cc23)cc1 -17.1%, O=C(COC(=O)c1ccc2ncsc2c1)Nc1ccc(Cl)cc1 -0.85%, CCOc1ccccc1Nc1nnc(SCC(=O)NCC2CCCO2)s1 (stereo unspecified) 5.39%
